Screens: PubChem, National Center for Advancing Translational Sciences (NCATS)
Rows were chosen to be rich in hits. Some 10% of all compounds tested hit in one or more screens of this group.
L3MBTL1 block: L3MBTL1 (human) inhibition | Q9Y468 | AlphaScreen L3MBTL1–H3K9me1 peptide binding | Potency, µM (doses to about 57.1 µM), for inactives: top-dose activity, negative = inhibition, hits mostly inhibitors | 0.66% of 230,000 active | AID 485360; further: on the % scale 0 is the no-effect control and ±100 the full control effect; nearly all actives have a fitted effect of over 60% in size
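AlphaScreen proximity signal between nickel-chelate acceptor and streptavidin donor beads (final 10 ug/mL) reports binding of 50 nM L3MBTL1 to 75 nM biotin-H3 K9me1 peptide; complex incubated with compounds 30 min at room temperature; cefsulodin titration as control.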
HP1b binding inh: inhibitors of HP1-beta chromodomain binding to methylated histone tails | P83916 | AlphaScreen HP1-beta / biotin-H3K9me3 peptide binding | Potency, µM (doses to about 114 µM), inactives show at the top dose activity change, negative = inhibition, usual class: inhibitors | 0.56% of 390,000 active | AID 540317; further: nearly all actives have a fitted effect of over 70% in size
Target sequence (P83916 whole entry, looked up): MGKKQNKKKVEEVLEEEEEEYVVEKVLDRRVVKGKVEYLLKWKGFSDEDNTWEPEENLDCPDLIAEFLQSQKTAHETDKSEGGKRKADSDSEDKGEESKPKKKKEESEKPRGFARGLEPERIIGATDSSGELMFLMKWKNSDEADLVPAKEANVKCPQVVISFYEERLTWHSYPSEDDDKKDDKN
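HP1-beta protein (50 nM final) preincubated 30 min at room temperature with biotinylated H3(1-18)K9me3 peptide (50 nM) in PBS pH 7.4, 0.01% Tween-20, then compound added for 30 min. AlphaScreen streptavidin donor/nickel chelate acceptor beads (10 ug/mL final), 30 min dark, luminescence read.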
G9a inh: blocks human histone lysine methyltransferase G9a; G9a H3K9 monomethylation, AlphaScreen, 2 h; Potency, µM (highest dose often 102 µM), without a hit: at the top dose activity, negative = inhibition, usual class: inhibitors; 8.8% of 350,000 active; AID 504332; further: on the % scale 0 is the no-effect control and ±100 the full control effect; nearly all actives have a fitted effect of over 75% in size
Target sequence (Q96KQ7 913-1193 limits assumed): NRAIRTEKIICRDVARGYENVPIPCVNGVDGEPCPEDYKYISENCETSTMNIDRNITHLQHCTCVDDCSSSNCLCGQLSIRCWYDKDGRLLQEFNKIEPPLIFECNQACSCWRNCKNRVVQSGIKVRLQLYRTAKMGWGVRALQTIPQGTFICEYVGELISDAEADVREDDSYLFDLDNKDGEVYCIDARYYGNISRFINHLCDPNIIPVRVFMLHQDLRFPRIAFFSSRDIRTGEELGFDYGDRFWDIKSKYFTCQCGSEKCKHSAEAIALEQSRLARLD
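Enzyme 20 nM + cpd, 15 min RT; add b-H3K9 pep 500 nM / SAM 20 uM; 2 h RT; anti-H3K9me1 Ab 0.5 ug/mL + SA donor / anti-rabbit acceptor beads 20 ug/mL each, 10 min; AlphaScreen read.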
BAZ2B block: BAZ2B (human) inhibition; AlphaScreen BAZ2B-H3K14Ac peptide displacement; Potency, µM (series often up to 114 µM), for inactives: at the top dose activity change, negative = inhibition, actives largely listed as inhibitors; 4.4% of 360,000 active; further: on the % scale 0 is the no-effect control and ±100 the full control effect; nearly all actives have a fitted effect of over 60% in size
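In this displacement format the biotinylated H3(5-23) peptide acetylated at Lys14 serves as ligand at 50 nM, with BAZ2B at 50 nM in PBS pH 7.4 containing 0.01% Tween-20. Donor and acceptor beads are 10 ug/mL final.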
JMJD2A Tudor: inhibitors of human JMJD2A Tudor domain. Potency, µM (top dose mostly 114 µM), for the others: at the top dose activity change, negative = inhibition, hits mostly inhibitors. O75164. AlphaScreen JMJD2A-Tudor / H3K4me3 peptide binding. 4.4% of 390,000 active; further: on the % scale 0 is the no-effect control and ±100 the full control effect; nearly all actives have a fitted effect of over 50% in size
GLS inh: blocks human kidney-isoform glutaminase activity; O94925; GLS enzymatic activity, qHTS titration; Potency, µM (top dose mostly 45.5 µM), inactives show top-dose activity change, negative = inhibition, hits mostly inhibitors; AID 624170; 0.21% of 410,000 active; further: on the % scale 0 is the no-effect control and ±100 the full control effect
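Two-point fluorescence kinetic (t0, 30 min RT) for hKGA; glutamate detected via glutamate oxidase–HRP–Amplex Red. Substrate: 1 mM L-glutamine solution; buffer 45 mM KH2PO4, pH 8.2.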
An asterisk follows results filed as active; u = inconclusive; x = not tested or not shown; ! = a repeat was not active; [ ] = another dose, or the depositor's remark. The call rests on the fitted dose curve; in most records, active means well fitted curve in the direction sought with a large enough effect; inconclusive means small, poorly fitted or top-dose-only effect, or another doubt; inactive means no such curve, though single readings can be large; an effect the other way counts as inactive or inconclusive. Potency means the concentration at half of the fitted maximal effect.

SMILES | L3MBTL1 block | HP1b binding inh | G9a inh | BAZ2B block | JMJD2A Tudor | GLS inh
Cc1c(N=Nc2c(O)n(-c3ccc(Br)cc3)c(=O)[nH]c2=O)c(=O)n(-c2ccccc2)n1C | u | 28% | x | 28µM* | 35µM* | 14%
COc1ccccc1N1CCN(Cc2ccc(Br)s2)CC1 | -17% | u | -2%[12.7 µM] | 50µM* | 0.89µM* | 34%
CC[N+](C)(CC)CCCOC(=O)C(O)(c1ccccc1)C1CCCCC1 (stereo not drawn) | 10% | u | u | -28% | 40µM* | 12%
CN1C(=O)/C(=C/C=C/c2ccco2)C(=O)NC1=S | x | 11µM* | 2.8µM* | 32µM* | u | x
O=C(O)c1ccc([N+](=O)[O-])c([N+](=O)[O-])c1 | x | -13% | x | x | -21% | -23%
CCCCCSc1cc(OC)c(CCN)cc1OC | -2% | -31% | -13%[59 µM] | u | u | -10%
CC1O[C@@H](O[C@@H]2C(O)C[C@H](O[C@@H]3C(O)C[C@@H](OC4CC[C@@]5(C)C6CC[C@]7(C)C(C8=CC(=O)OC8)CC[C@@]7(O)C6CC[C@@H]5C4)OC3C)OC2C)CC(O)[C@H]1O (stereo partly drawn) | x | x | -13%[2.33 µM] | x | x | x
O=C(COc1ccc(Br)cc1)Nc1ccc(Cl)cc1C(=O)c1ccccc1 | x | 16% | 11%[59 µM] | -1% | -10% | -5%
CC(C)CN(CC(C)C)c1ccc(C=C2C(=O)NC(=S)NC2=O)cc1[N+](=O)[O-] | u | -84% | u | 35µM* | 35µM* | -16%
O=C(Nc1ccc(Cl)cc1)O/N=C(\c1ccccc1)c1ccccn1 | -6% | 23% | u | 14µM* | 10µM* | 31%
Cc1[nH]c2ccccc2c1CCNCc1cccnc1 | x | 24% | u | u | -31% | 11%
C=CCn1c(O)c(/C=N/NC(=O)c2ccncc2)c(=O)[nH]c1=O | x | 42% | 1% | 79µM* | -23% | 4%
CCCNC(=O)c1c(N)n(Cc2ccco2)c2nc3ccccc3nc12 | x | 50% | u | 9% | 31% | 2%
CC1Cc2cc3c(cc2C(c2ccc(N)cc2)=NN1)OCO3 (stereo not drawn) | x | x | 8.9µM* | x | x | x
CCOc1cc2c(cc1OCC)-n1cccc1C(c1ccc(OC)c(OC)c1)NC2 (stereo not drawn) | x | 2% | -47% | u | u | 3%
NC(=O)CSP(=O)(c1ccccc1)c1ccccc1 | 0% | 18% | 13µM* | -22% | -31% | -5%
O=c1[nH]c(=O)n(Cc2ccc(F)cc2)c(O)c1C=NCC1CCCO1 (stereo not drawn) | 13% | 55% | -31%[59 µM] | 12% | 2%[11.4 µM] | -4%
CC(C)C(OC(=O)c1ccco1)C(=O)NCc1ccco1 (stereo not drawn) | x | u | 0%[59 µM] | -5% | 79µM* | 11%
CC(C)(c1ccc(OCC2CO2)cc1)c1ccc(OCC2CO2)cc1 (stereo not drawn) | x | x | 139%[59 µM] | x | x | x
COc1cc2c(cc1OC)C(C)NCC2 (stereo not drawn) | 8% | 59% | -22%[59 µM] | -2% | -5% | 1%
Cc1ccccc1-n1c(-c2ccc([N+](=O)[O-])cc2)nc2ccccc2c1=O | -6% | -9% | 71µM* | -35% | -27% | -4%
CCN(CC)CCCN=Cc1c(O)n(Cc2ccc(F)cc2)c(=O)[nH]c1=O | 0% | 10% | -47% | 11% | -17% | 1%
CCN1C[C@]2(C)CC[C@H](OC)[C@@]34[C@@H]2[C@H](OC(C)=O)[C@]2(OCO[C@@]25C[C@@H](OC)[C@@H]2C[C@@]3(O)[C@H]5[C@@H]2OC)[C@H]14 | x | x | 20%[21.5 µM] | x | x | x
CN1CCN(C(=O)COc2ccc(Oc3ccccc3)cc2)CC1 | u | 10% | u | -7% | -10% | -2%
CCc1n[nH]c(=S)n1/N=C/c1c(C)nn(-c2ccccc2)c1Cl | x | 35% | 1.8µM* | -4% | u | 20%
SMILES | L3MBTL1 block | HP1b binding inh | G9a inh | BAZ2B block | JMJD2A Tudor | GLS inh
O=C1OC(=O)c2c(Br)c(Br)c(Br)c(Br)c21 | -5% | 46% | -24%[0.501 µM] | u | u | 9%
Cn1ccnc1 | x | x | 11%[12.7 µM] | x | x | x
CCOC(=O)C(=O)NC1CCSC1=O (stereo not drawn) | x | 3% | 50µM* | 11% | -5% | 4%
CN1C(=O)C(=Cc2coc3ccccc3c2=O)C(=O)N(C)C1=O | 0% | 15% | 32µM* | -4% | -18% | 26%
Cc1cccc(C(=O)NC(Oc2ccccc2)C(Cl)(Cl)Cl)c1 (stereo not drawn) | 7% | 0% | 4%[59 µM] | 10% | 40µM* | -21%
COc1ccc(C2=NCC(=O)N(CC(=O)NCc3ccco3)c3sc4c(c32)CCCC4)cc1OC | -8% | -4% | 16µM* | -38% | -34% | 4%
COc1ccc(-c2n(-c3ccccn3)c3ccccc3[n+]2-c2ccccn2)cc1 | x | 30% | 3.2µM* | 4% | 3% | 1%
CC(C)(C)NC(=O)N1c2ccccc2Sc2ccccc21 | x | 53% | 7% | 3% | -4% | 21%
CN1CCN2c3ccc(N)cc3CC3(C(=O)NC(=O)NC3=O)C2C1 (stereo not drawn) | x | -12% | 18µM* | 7.9µM* | 89µM* | 1%
CCOP(=O)(OCC)/C(C#N)=C/c1cc(OC)ccc1OC | 10% | 41% | -8%[2.33 µM] | -6% | -8% | -2%
Cc1nn(Cc2ccccc2)c(C)c1C=C1C(=O)NC(=S)NC1=O | 6% | -26% | 8.9µM* | -7% | 89µM* | -6%
Cc1cccc(N2CCN(Cc3ccc4c(c3)OCO4)CC2)c1C | -6% | u | 7.9µM* | 50µM* | 28µM* | 3%
CCC(=O)Nc1ccc(N2CCN(CC)CC2)c(Cl)c1 | 2% | 5% | 79µM* | u | -17% | 7%
Cc1ccc(/C=C2/C(=O)NC(=O)N(CCc3ccc(F)cc3)C2=O)s1 | 3% | 32% | -22%[59 µM] | 1% | u | 2%
CCOP(=O)(OCC)c1cccc(P(=O)(c2ccccc2)c2ccccc2)c1O | x | 63% | 7% | -1% | -9% | 13%
COc1cc(C(=O)OC2C[C@H]3CC[C@@H](C2)N3)ccc1O (stereo partly drawn) | x | 19% | 40µM* | -19% | -17% | 15%
Cc1[nH]ccc2c1[nH]c1cc(=O)ccc12 | 2% | 6% | 50µM* | -12% | -9% | -7%
O=C1NC(=O)C(Sc2ccccc2[N+](=O)[O-])C(=O)N1 | x | u | 2.8µM* | 50µM* | 28µM* | -7%
Cc1cc(C(=O)CN2C(=O)c3ccccc3C2=O)c(C)n1C1CC1 | 33% | 22% | 27%[0.501 µM] | 9% | -5% | 0%
C[C@]12CCC3C(CCC4=CC(=O)CC[C@@H]43)C1CCC2O (stereo partly drawn) | x | x | x | x | x | -14%
NC(N)=NOCC[C@H](N)C(=O)O | x | x | 32µM*! | x | x | x
Nc1ncnc2c1ncn2[C@@H]1O[C@H](COP(=O)(O)CP(=O)(O)OP(=O)(O)O)[C@@H](O)[C@H]1O | x | x | 13µM*! | x | x | x
CN1c2ccccc2C(NCCCCCCC(=O)O)c2ccc(Cl)cc2S1(=O)=O (stereo not drawn) | x | x | -2%[12.7 µM] | x | x | 4%
